Measurements published in PubChem BioAssay AID504332 (National Center for Advancing Translational Sciences (NCATS), 2011).
The whole screen tested about 350,000 compounds, of which about 31,000 (8.9%) were called active. About 15% were inconclusive and are not listed. Calls follow the shape of the dose curve; as a rule, active = well fitted inhibition curve with a large enough effect; inconclusive = small, poorly fitted or top-dose-only effect; inactive = no such curve, though single readings can be large or run the other way. Many of the other results were omitted from the sample, so actives are more common in it than they were.

Each molecule was assayed against Histone-lysine N-methyltransferase EHMT2 (Homo sapiens) (UniProt Q96KQ7) (assay: qHTS Assay for Inhibitors of Histone Lysine Methyltransferase G9a). Details: G9a H3K9 monomethylation, AlphaScreen, 2 h; series mostly up to 59 µM.
Histone-lysine N-methyltransferase EHMT2 (Homo sapiens), sequence (Q96KQ7 913-1193 limits assumed): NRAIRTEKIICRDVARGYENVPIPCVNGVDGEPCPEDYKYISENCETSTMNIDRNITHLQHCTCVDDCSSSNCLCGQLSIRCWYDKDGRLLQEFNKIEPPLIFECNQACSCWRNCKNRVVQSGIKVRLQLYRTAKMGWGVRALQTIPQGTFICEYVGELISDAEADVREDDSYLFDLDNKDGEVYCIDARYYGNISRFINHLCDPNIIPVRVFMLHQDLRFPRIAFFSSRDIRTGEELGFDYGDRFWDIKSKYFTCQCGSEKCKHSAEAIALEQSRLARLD
Outline: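 Readings reflect AlphaScreen signal from monomethyl-H3K9 antibody detection. HMT at 20 nM; substrate b-H3K9 500 nM; cofactor SAM 20 uM; 2 h RT reaction; compounds tested as titrations in qHTS with 15 min preincubation.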
% is scaled to controls: 0 for no effect and ±100 for the full control effect; potency is read from the fitted curve at half-maximal effect.
Also: nearly all actives have a fitted effect of over 75% in size.

Potency, inactive:
O=C(NCCCc1ccccc1)C(=O)c1c[nH]c2ccccc12
Cc1ccnc(SCC(N)=O)n1
CC(C)NC(=S)N1CCN(C(c2ccccc2)c2ccccc2)CC1
CCc1ccc(N2C(=O)CN(S(=O)(=O)CC)CC2(C)C(=O)NC2CCCCC2)cc1 (stereo not drawn)
CN1C(=O)C(CC(=O)Nc2ccccc2)S/C1=N/c1nccs1 (stereo not drawn)
COc1ccc(-n2c(C)nc3c(cnn3-c3ccc(F)cc3)c2=O)cc1
CCc1nccn1S(=O)(=O)c1cc(Br)ccc1Br
COc1c(Cl)cc(Cl)cc1C(=O)Nc1cccc2cccnc12
O=C(CNS(=O)(=O)c1ccccc1)N1CCN(C(=O)c2ccco2)CC1
COc1ccc(/C=N/OCc2ccccc2C#N)c(OC)c1
CCN(C(=O)c1cc([N+](=O)[O-])ccc1NCc1cccnc1)c1ccccc1
CC(OC(=O)c1ccc2ccccc2n1)C(=O)c1ccccc1 (stereo not drawn)
O=C(COC(=O)CCc1ccc(S(=O)(=O)N2CCOCC2)cc1)Nc1cccc(Cl)c1
CCN(CC(=O)Nc1ccccc1C(=O)NC1CC1)Cc1cccs1
Cc1nc2ccccc2n1CC(=O)N/N=C/c1cccnc1
CN(C)C(CNC(=O)c1ccc(OCc2cn3ccccc3n2)cc1)c1ccco1 (stereo not drawn)
CCOC(=O)c1c(NC(=O)CN2C(=O)NC3(CCC(C)CC3)C2=O)sc(C)c1CC (stereo not drawn)
Cc1ccc(C)c(OCC(=O)Nc2sc3c(c2C#N)CCCC3)c1C
COc1ccc(CNC(=O)C2CC(c3ccc(C(F)(F)F)cc3)=NO2)cc1 (stereo not drawn)
CC(=O)c1cccc(NC(=O)c2cc(C)nn2-c2ccccc2)c1
Nc1nnnn1/N=C/c1cccs1
c1ccc(CNc2ncnc3[nH]ncc23)cc1
Cc1ccc2cccc(NC(=O)C(C)Oc3ccc(C)c(C)c3)c2n1 (stereo not drawn)
O=C(OCc1ccc([N+](=O)[O-])cc1)c1ccccn1
CCOc1ccc(CNC(=O)c2ccc3nc(CC)c(CC)nc3c2)cc1OC
CCOc1ccc(-c2cc3nc(C4CCN(C(=O)OC(C)(C)C)CC4)c(C(=O)Nc4ccc(C(=O)OC)cc4)cn3n2)cc1
O=C(NCCc1ccccc1)c1ccc2c(c1)N(Cc1ccccc1)C(=O)c1ccccc1S2(=O)=O
CN1CCN(S(=O)(=O)c2cccc(C(=O)O)c2)CC1
CCSc1nc(C)c(CCOc2cccc(C)c2)c(=O)[nH]1
COCCN1C(=O)N[C@@H](c2ccccc2)C(C(=O)OC)=C1C
N#Cc1ccccc1Cn1cnc2nc3c(cc2c1=O)CCCC3
Cc1ccc(-n2c(=O)c3cccnc3n2CC(=O)Nc2ccccc2C(F)(F)F)cc1C
O=C(CN1C(=O)NC2(CCCCC2)C1=O)NCCc1c[nH]c2ccccc12
Cc1cccc(N(C(=O)Cc2cccs2)C(C(=O)NCc2ccco2)c2ccncc2)c1 (stereo not drawn)
COc1ccc(CNS(=O)(=O)c2cc3c4c(c2)CCN4C(=O)CC3)cc1
Nc1nonc1-n1nnc(C(=O)N/N=C/c2c[nH]c3ccccc23)c1-c1ccccc1

Potency, active:
COc1ccc(-c2ccc(CCC(=O)O)n2-c2ccc(O)cc2)cc1 31.6 µM
CCNC(=S)N(CCc1c(C)[nH]c2ccc(C)cc12)Cc1ccco1 50.1 µM
Oc1ccccc1CN1CCN(C(c2ccccc2)c2ccccc2)CC1 28.2 µM
COc1cc2ccccc2cc1C(=O)N(CCN(C)C)c1nc2c(F)cccc2s1 44.7 µM
CC(C)(C)C(=O)N1CCC[C@@]1(CO)C(=O)O 14.1 µM
COc1ccc(S(=O)(=O)N2CCOCC2)cc1NC(=O)COc1ccccc1 12.6 µM
Cc1ccc(C)c(NC(CC(=O)c2ccccc2)C(=O)OCC(=O)c2cccs2)c1 (stereo not drawn) 28.2 µM
CCOc1ccc(OCC)c(NC(=O)C(NS(=O)(=O)c2ccc3c(c2)oc(=O)n3C)C(C)C)c1 (stereo not drawn) 56.2 µM
COc1cc(Cl)ccc1OCc1cc(C(=O)N(C)CCc2c(C)n[nH]c2C)no1 39.8 µM
Cc1nnc(SCC(=O)NNC(=O)c2ccc(Cl)cc2)n1CC1CCCO1 (stereo not drawn) 35.5 µM

activity, negative = inhibition, inactive:
COc1ccc(C)cc1NC(=O)CCS(=O)(=O)c1cccc2nonc12 -1.53% [at 102 µM]
Cc1c(C(C)CCCO)oc(=O)c2c1Oc1c(C)c(C(C)C[C@@H](C)O)oc(=O)c1C2 (stereo partly drawn) 9.9% [at 2.33 µM]
COC(=O)C(C)C1Sc2ccccc2NC1=O (stereo not drawn) 14.7% [at 12.7 µM]
CCN1C(=O)[C@@H]2[C@@H](c3ccc(-c4cccc(Cl)c4)cc3)N3CCC[C@@]3(C(=O)OC)[C@@H]2C1=O 4.52% [at 2.33 µM]
C/C(Cn1nnc2ccccc21)=N\OC(=O)c1cc(F)c(F)cc1Cl 4.86% [at 102 µM]
COc1ccc(NC(=O)Cn2c(-c3ccc(OC)cc3)cn(-c3ccc(C)cc3)c2=O)cc1 -31.1% [at 12.7 µM]
COc1ccccc1C(=O)Nn1cnnc1 10.5% [at 102 µM]
CCN(CC)S(=O)(=O)c1cc(C(=O)Nc2ccccn2)ccc1C -27.2% [at 12.7 µM]
Cc1ccc(NC(=O)CN(C)C(=O)Cn2nnc(-c3ccccc3)n2)cc1 1.83% [at 102 µM]
CN(C)S(=O)(=O)c1ccc(N2CCCC2)c(C(=O)Nc2ccc(Br)cc2F)c1 26.4% [at 2.33 µM]
O=C1NCCn2nc3ccccc3c21 16.4% [at 2.33 µM]
CCN1C(=O)[C@H]2[C@@H](c3ccc(C)cc3)N3C(=O)N(c4cccc(Br)c4)C(=O)[C@@]3(CC)[C@H]2C1=O -0.448% [at 2.33 µM]
